Compounds with a hit are over-represented: about 4.1% of the library has one in this group of screens.
hcDAF12 agonist – H. contortus DAF-12 nuclear receptor activators, primary screen, cell-based, luminescence, HEK293, lit1-tk-luc reporter; 1.4% of 370,000 active; HEK293 hcDAF-12 lit1-tk-luc reporter; 0% DMSO, 100% Δ7-dafachronic acid; activation, % at 6.8 µM;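 active means activation above the mean of all tested compounds plus 3 SD, cut at about 5.5% in these data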;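 further: 100% = response to 3 µM Δ7-dafachronic acid high control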
hgDAF-12 ag – H. glycines DAF-12 receptor agonists, primary screen, cell-based, luminescence, HEK293, GAL4 fusion, UAS-luciferase. Nuclear hormone receptor DAF-12 (Heterodera glycines), GAL4 fusion. HEK293 GAL4-hgDAF12 UAS-luciferase reporter, agonist luminescence; normalized to butyrate control. activation, % at 6.8 µM. 1.8% of 370,000 active. AID 687014, 2013;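 active means activation above a cutoff set at the mean of all screened compounds plus 3 SD, cut at about 10% in these data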;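 further: 0% = DMSO wells and 100% = sodium butyrate wells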
DAX1 inh-1 – DAX1 (NR0B1) inhibitors on StAR promoter, primary screen, cell-based, luminescence, SF-1 (NR5A1), full-length DAX-1. HEK293T StAR-luciferase reporter, SF-1/DAX-1 repression relief. inhibition, % at 6.8 µM. 1.1% of 370,000 active;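 active means inhibition above the mean over all tested compounds plus 3 SD, cut at about 3.6% in these data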;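 further: 0% = DAX-1 cells with DMSO and 100% = cells lacking DAX-1 with DMSO; higher inhibition means more luminescence from relief of DAX-1 repression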
ssDAF12 agonist – S. stercoralis DAF-12 nuclear receptor activators, primary screen, cell-based, luminescence, HEK293, GRIP1 co-expression, lit1-tk-luc | Nuclear hormone receptor DAF-12 (Strongyloides stercoralis) | HEK293 ssDAF-12/GRIP1 lit1-tk-luc reporter; % of 3 µM dafachronic acid response | activation, % at 6.8 µM | 1% of 370,000 active;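 active means activation above the mean over all tested compounds plus 3 SD, cut at about 0.9% in these data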;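 further: 0% = DMSO-only wells and 100% = 3 µM delta7-dafachronic acid wells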
DAX1 inh-2 – DAX1 (NR0B1) inhibitors, primary screen, cell-based, HEK293, Gal4-DAX1, luciferase luminescence | Nuclear receptor subfamily 0 group B member 1 (Homo sapiens), P51843 | AID 504766, 2011 | HEK293 Gal4-DAX1 luciferase reporter | 0.99% of 340,000 active | inhibition, % at 6.75 µM;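 active means inhibition above the mean over all tested compounds plus 3 SD, cut at about 4.2% in these data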;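 further: 0% = DAX1-transfected cells with DMSO and 100% = empty-vector control cells with DMSO; inhibition shows as a rise in luminescence from relieved DAX1 repression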
Target sequence (P51843 207-470 limits assumed): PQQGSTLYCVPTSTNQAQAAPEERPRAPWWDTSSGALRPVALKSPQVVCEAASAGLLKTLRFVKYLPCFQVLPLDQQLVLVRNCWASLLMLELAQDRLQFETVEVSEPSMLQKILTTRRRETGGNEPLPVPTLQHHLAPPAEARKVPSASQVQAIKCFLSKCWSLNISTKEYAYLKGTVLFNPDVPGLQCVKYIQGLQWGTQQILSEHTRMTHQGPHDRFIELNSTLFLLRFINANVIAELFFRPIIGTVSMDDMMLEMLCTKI
* marks the source's active call; other numbers are inactive results; . = no result given.

SMILES	hcDAF12 agonist	hgDAF-12 ag	DAX1 inh-1	ssDAF12 agonist	DAX1 inh-2
COc1ccc(NC(=O)NC(C)C2CC3CCC2C3)cc1 (stereo unspecified)	1	-4	0	17*	2
Cc1ccc(S(=O)(=O)N2CCC(=O)N(C(COCc3cccc(C(F)(F)F)c3)C(C)C)CC2)cc1 (stereo unspecified)	.	.	.	.	-1
CCOC(=O)c1c(N)sc(C(=O)Nc2ccc3c(c2)OCO3)c1C	5.8*	8	3	1	-3
COc1cccc(/C=C2\Oc3ccc(O)cc3C2=O)c1O	6.0*	7	4.0*	1.8*	1
Cc1cccc(-n2c(Cc3cc(=O)[nH]c(=O)[nH]3)nnc2SCC(=O)N2CCc3ccccc32)c1	6.2*	3	0	-1	1
O=c1oc(Nc2ccccc2F)nc2ccccc12	3	7	1	0	3
CC(C)NC(=O)c1ccc(NC(=O)CC2SC(N3CCCCC3)=NC2=O)cc1 (stereo unspecified)	2	-4	-1	1.7*	1
Cc1ccn2cc(-c3cnoc3C)nc2c1	0	5	1	0	2
CC(NC(=O)c1ccc(N(C)C)cc1)C1CC2CCC1C2 (stereo unspecified)	0	0	0	-1	0
O=C(CCCc1ccccc1)c1ccccc1	5.6*	6	2	-1	4.9*
Cc1ccc(C(=O)NC(=S)Nc2cccc(-c3nc4ccccc4s3)c2)cc1	-2	0	0	-2	0
COc1ccc(NS(=O)(=O)c2cc([N+](=O)[O-])ccc2N/N=C/c2c(C)[nH]c3ccccc23)cc1	2	1	0	-1	0
Clc1ccc(-c2nc3ccc(Cl)cn3c2Cc2ccsc2)cc1	1	11*	3.8*	-1	.
COc1ccc(/C=C2\SC(=O)N(CCn3cnnn3)C2=O)cc1	0	2	0	0	-1
CC(=O)Nc1cc(C)ns1	-1	4	0	-1	4.3*
C[C@H]1CCCN1c1cccc2c1S(=O)(=O)N(C1CC1)CCCO2	0	-1	-1	-1	.
O=C1C(c2ccncc2)=C(O)c2ccccc21	6.4*	11*	4.3*	0	0
S=C(Nc1cc(Cl)cc(Cl)c1)NC(c1ccccc1)c1ccccc1	-4	-7	.	-2	.
Cc1cc(C)cc(C(=O)OCCCN(C)C2CN(Cc3cn(Cc4cccc(F)c4)nn3)S(=O)(=O)C2)c1 (stereo unspecified)	-1	-5	-1	-2	.
COc1ccc(CNC(=O)COc2cc3c(c4oc(=O)cc(C)c24)CCC(C)(C)O3)cc1	2	-3	0	-1	0
COc1cc(OC)c(NC(=O)C(Sc2nc(C)cc(C)c2C#N)c2ccccc2)cc1Cl (stereo unspecified)	1	0	1	-1	.
Cc1ccc(NCc2ccc(O)c3ncccc23)cc1C	-2	-2	0	1.9*	-1
COc1ccc(OC)c(S(=O)(=O)N2CCC(c3nc4ccccc4[nH]3)CC2)c1	1	1	4.1*	0	0
COC(=O)[C@H]1C[C@H](C(=O)O)[C@@H](C)C1(C)C	-1	3	0	-1	1
CCOC(=O)[C@@H]1CSCCS(=O)(=O)N1Cc1ccccc1	0	-1	1	-1	.
SMILES	hcDAF12 agonist	hgDAF-12 ag	DAX1 inh-1	ssDAF12 agonist	DAX1 inh-2
CCN(CC(=O)Nc1ccc2c(c1)OCCO2)C(=O)COc1cc(C)ccc1Cl	-1	-1	-1	-1	0
CC(=O)c1ccc(NC(=S)NCc2cccnc2)cc1	-1	-2	-2	-2	6.1*
COc1cccc(NC(=O)c2ccnc(N3CCC(C(=O)NCc4ccccc4OC)CC3)c2)c1	2	3	0	-1	1
Cc1nc(-c2ccc(NC(=O)C3CCCCC3)cc2)cs1	2	10	2	0	2
O=C(N[C@H](C(=O)O)c1ccccc1)C1CCC(Cn2cnc3ccccc3c2=O)CC1 (stereo partly specified)	2	0	0	-1	4.6*
O=C(NC(=S)Nc1cccnc1Cl)c1ccc(F)cc1	4	9	1	0	5.4*
Cc1ccc(NC(=O)Nc2ccc3c(c2)CCC3)c(C)c1	1	0	1	-1	0
COc1ccccc1/C=C/C1(C(=O)NC2CCCC2)CC(=O)N1c1ccccc1 (stereo unspecified)	-2	0	-1	-2	4.9*
O=C(CN1CCCCCC1)Nc1ccc(Cl)cn1	-1	0	0	-1	1
Cc1nc2c(OCc3ccc(C(F)(F)F)cc3)cccn2c1N(C)Cc1cccs1	-2	4	-1	-1	.
C[C@@H]1CCCCO[C@@H](CN(C)C(=O)c2ccncc2)[C@@H](C)CN([C@H](C)CO)C(=O)c2cc(NC(=O)Cc3ccccc3)ccc2O1	0	11*	-1	-1	1
Nc1c(Cl)ncnc1N/N=C/c1cccnc1	1	-1	0	-1	5.0*
CN(C)C(=O)c1ccc(-c2n[nH]c(=O)c3ccccc23)cc1	0	-1	1	-2	4.8*
O=C(O)c1ccc(/C=N/Nc2ccc(C(F)(F)F)cn2)cc1	6.0*	19*	4.2*	3.4*	1
CS(=O)(=O)N1CCN(c2ccc(NC(=O)c3ccc(Br)o3)cc2)CC1	1	7	3	0	1
FC(F)(F)c1nc(SCc2ccccc2)n[nH]1	-2	-2	0	-1	-1
Cn1nnnc1SCC(=O)N1CCN(C(=O)c2ccco2)CC1	-1	2	0	-1	4.3*
CC(NC(=O)c1ccccc1F)C(=O)O (stereo unspecified)	-1	1	-1	-1	0
COc1cccc(C(=O)NN=C2CCCC2)c1	3	11*	4.5*	1	2
CN(C)[C@@H]1CCN(c2cccc3c2S(=O)(=O)N2CC[C@@H](C2)O3)C1	3	-1	-1	-1	.
O=C1CCC(C(=O)NCCN2C(=O)S/C(=C\c3cccnc3)C2=O)=NN1	-1	1	0	1.2*	0

Screens (PubChem)
